Values joined by “and” are separate entries in the source; they are usually repeats but may differ in a detail not shown here. Identical values can stand only once. Results filed as inconclusive are left out. Entries that show only a call come without a potency. The source holds several records for some structures; these can differ, active in one and inactive in another. Active and inactive are the calls of the source. Calls follow the shape of the dose curve; as a rule, active = well fitted inhibition curve with a large enough effect in the repeat runs; inconclusive = weak or mixed curves; inactive = no such curve, though single readings can be large or run the other way.
Potency is read from the fitted curve at half-maximal effect.

Cytochrome P450 2C9 (Homo sapiens), sequence (P11712 whole entry, looked up): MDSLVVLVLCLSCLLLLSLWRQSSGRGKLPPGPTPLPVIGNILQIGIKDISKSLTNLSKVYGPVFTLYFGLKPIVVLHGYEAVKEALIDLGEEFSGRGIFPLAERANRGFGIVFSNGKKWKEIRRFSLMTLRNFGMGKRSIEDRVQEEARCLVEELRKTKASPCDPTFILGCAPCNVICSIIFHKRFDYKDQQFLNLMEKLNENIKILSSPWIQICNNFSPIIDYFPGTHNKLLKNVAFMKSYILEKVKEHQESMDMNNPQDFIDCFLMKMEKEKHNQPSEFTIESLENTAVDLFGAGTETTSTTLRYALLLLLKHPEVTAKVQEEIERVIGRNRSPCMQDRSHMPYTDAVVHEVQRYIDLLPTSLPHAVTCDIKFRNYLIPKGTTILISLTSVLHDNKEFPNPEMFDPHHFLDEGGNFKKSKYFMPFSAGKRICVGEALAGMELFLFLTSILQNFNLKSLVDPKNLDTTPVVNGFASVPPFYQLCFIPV

The target of this experiment is Cytochrome P450 2C9 (Homo sapiens) (UniProt P11712). The experiment is described as follows: Cytochrome P450 Family 2 Subfamily C Member 9 (CYP2C9) small molecule antagonists: luciferase reporter qHTS assay (AID 1671198). Also: nearly all actives have a fitted effect of over 50% in size. To be noted: P450-Glo CYP2C9 enzyme assay, luciferin luminescence; series mostly up to 115 µM. From the text:
U.S. Tox21 Program National Center for Advancing Translational Sciences [NCATS] U.S. Environmental Protection Agency [EPA] National Institutes of Environmental Health Sciences [NIEHS] National Toxicology Program [NTP] U.S. Food and Drug Administration [FDA] Tox21 Assay Overview: Cytochrome P450 (CYP) enzymes are membrane-bound hemeproteins that play a key role in metabolism of drugs and xenobiotics. Evaluation of the effect of chemicals on CYP isozymes is useful to minimize the adverse drug reactions and toxicities in drug development process. Tox21 chemicals were tested for their effect on CYP enzyme activities by using P450-Glo (TM) screening systems (Promega Corporation, Madison, WI). These systems provide a luminescent method containing proluciferin substrates and are converted to luciferin products by CYP isozymes. The luciferin products formed are detected with a luciferin detection reagent, and the amount of light produced is proportional to CYP activity. P450-Glo (TM) CYP2C9 screening system (Catalog. No. V9790) was used to detect the compounds that interfere in CYP2C9 activity.
Tox21 Assay Protocol Summary: Two ul of enzyme-substrate mix was dispensed into medium binding white/solid 1536-well plates (Greiner Bio-One North America Inc., Monroe, NC) using a BioRaptr Flying Reagent Dispenser (FRD, Beckman Coulter, Brea, CA). […] The assay plates were incubated at room temperature for 10 min. Then 2 ul of NADPH regeneration solution was added to each well of the assay plates using an FRD and incubated at 37C for 1 h. The reaction was stopped by adding 4 ul of detection reagent using an FRD and after 20 min incubation at room temperature the luminescence signal was measured using a ViewLux plate reader (Perkin Elmer, Shelton, CT). Data were expressed as relative luminescence units.
For `Nc1ccc(Br)cc1`, the Potency was 35.5 µM (active) and 35.6 µM (active).
`CNC(=O)Oc1ccccc1OC(C)C`: the Potency result was “inactive”.
For the compound `CCCCN(CCCC)SN(C)C(=O)Oc1cccc2c1OC(C)(C)C2`, the Potency was 40.6 µM (active) and 31.7 µM (active).
For `CC(C)(C)C(O)(CCc1ccc(Cl)cc1)Cn1cncn1` (stereo not given) the value was 3.21 µM (active) and 3.56 µM (active); for `CN(C)N=O`, “inactive”.
With `CCCCCCCCCCCC#N` the entry was “inactive”; with `CCCCN(CC)C(=O)SCCC`, “inactive”; with `O=C(O)c1ccccn1`, “inactive”.
Regarding `Nc1c(Cl)c(Cl)nc(C(=O)O)c1Cl`, the Potency result is “inactive and 65.3 µM (active)”.
Regarding `CC(C)(C)OOC(C)(C)C`, the Potency entry is “inactive”.
As for `CCC(C)(CC)c1cc(NC(=O)c2c(OC)cccc2OC)on1`, the Potency was 35.7 µM (active) and 34.2 µM (active).
`COc1ccc2c3c1O[C@H]1[C@@H](O)C=C[C@H]4[C@@H](C2)N(C)CC[C@@]341`: the Potency entry is “inactive”.
For `O=c1ccc(=O)[nH][nH]1`, the Potency entry is “inactive”.
On to `CON(C)C(=O)Nc1ccc(Cl)c(Cl)c1`, for which the Potency is 40.1 µM (active) and 39.9 µM (active).
For `ClCCBr` the value was “inactive”; for `CC(Oc1ccc(Cl)cc1Cl)C(=O)O` (stereo not given), 35.7 µM (active) and 71 µM (active); for `O=S(=O)(c1ccc(Cl)cc1)c1cc(Cl)c(Cl)cc1Cl`, 28.3 µM (active).
With `CCN(CC)c1ccccc1`, the Potency result is “inactive and 71 µM (active)”.
With `CC(=O)C=C(C)C`, the Potency entry was “inactive”.
Take `ClCc1cccnc1`: the Potency result is “inactive”.
For `c1ccc(OP(Oc2ccccc2)Oc2ccccc2)cc1` the value was “inactive”.
Consider `CC(C#N)CCC#N` (stereo not given), for which the Potency entry was “inactive”.
As for `CCOP(=S)(OCC)SCCSCC`, the Potency is 32.7 µM (active) and 15.1 µM (active).
With `O=c1[nH]c2ccccc2c(=O)o1`, the Potency result is “inactive”.
As to `CCNc1nc(NC(C)(C)C)nc(SC)n1`, the Potency entry was “inactive”.
As for `c1ccc(-c2ccccc2)cc1`, the Potency result was “inactive”.
For the compound `COC(=O)c1ccccc1C(=O)OC`, the Potency entry was “inactive”.
With `CN(C)CCO` the entry was “inactive”; with `CN(N=O)c1ccccc1`, “inactive”.
Regarding `O=[N+]([O-])c1ccccc1`, the Potency entry was “inactive”.
`O=Cc1cccc(Oc2ccccc2)c1`: the Potency is 40.2 µM (active).
With `COCCl` the entry was “inactive”; with `Clc1ccc(Cl)cc1`, “inactive”.
For `BrCCBr` the value was “inactive”; for `C=CCO`, “inactive”.
`Cn1cc(-c2ccccc2)c(=O)c(-c2cccc(C(F)(F)F)c2)c1`: the Potency was 34.7 µM (active) and 31.7 µM (active).
With `CC(C)(Cl)Cl`, the Potency entry was “inactive”.
For `CC1OC(C)OC(C)O1` (stereo not given), the Potency result was “inactive”.
For the compound `O=S(=O)(c1ccc(O)cc1)c1ccc(O)cc1`, the Potency entry is “inactive”.
Turning to `O=c1[nH]c(=O)[nH]c(=O)[nH]1`, the Potency result was “inactive”.
